# From PubChem BioAssay (NCI)
# Compounds without any hit were thinned out: in the full panel of roughly 83,000, 20% have a hit.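 In brief: 96-well plates, 48 h treatment, single concentration, percent growth endpoint.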 Values without a mark were called inactive. Active and inactive are the calls of the source. How the source made its calls: active means growth percent below 10; inactive means the rest.
# Test system: 786-0 renal
# Assay: NCI-60 one-dose screen, 48 h (100 = growth as untreated, 0 = no growth, -100 = all killed)
# Conditions: 10 µM unless noted
row,SMILES,growth
1,CC(=O)Nc1ccc(-c2nc3cc(-c4ccc(O)cc4)ccc3n2C)cc1,50.3%
2,Clc1cccc(Cl)c1/C=C/c1cc(/C=C/c2ccc(Br)cc2)c2ccccc2n1,92.2%
3,COc1cc(OC)cc(-c2cc3ccc(N(C)C)cc3c(=O)[nH]2)c1,29.9%
4,CNC(=O)c1cc(Oc2ccc3nc(NC(=O)Nc4cccc(OC(F)(F)F)c4)sc3c2)ccn1,-50.7% (active)
5,N#Cc1c(-c2ccc(Br)cc2)nc2n[nH]c(-c3ccc(Br)cc3)c2c1-c1ccc(F)cc1,102%
6,CCN1CCN(Cc2ccc(C(=O)Nc3cccc(C#Cc4cccc5[nH]nc(N)c45)c3)cc2C(F)(F)F)CC1,-98.5% (active)
7,O=c1[nH]n(C(=S)N/N=C/c2ccccc2Cl)c(=O)c2ccccc12,12.9%
8,CC1(C)CC[C@]2(C(=O)Nc3ccccc3)CC[C@]3(C)C(=CCC4[C@@]5(C)C[C@@H](O)[C@H](O)[C@@](C)(CO)C5CC[C@]43C)C2C1 (some centres undefined),71.1%
9,Nc1nnc(-c2c[nH]c3ncc(Br)cc23)c(-c2c[nH]c3ccc(F)cc23)n1,39.2%
10,COc1ccc(C(=O)/C=C/c2ccccc2Br)cc1S(N)(=O)=O,-78% (active)
11,CSc1ccccc1NC(=O)c1ccc2nn(/C(C#N)=C/c3ccccn3)nc2c1,-96.5% (active)
12,O=C(N=Nc1c(O)[nH]c2ccc(Cl)cc12)c1ccc2nc(-c3ccccc3)[nH]c2c1,47.4%
13,CC(=O)Oc1ccccc1C(=O)[Se]C(=NC1CCCCC1)NC1CCCCC1,-93.4% (active)
14,CSc1ccc(NC(=O)c2ccc3nnn(/C(C#N)=C/c4ccccn4)c3c2)cc1,-98.1% (active)
15,COc1ccc(C(=O)/C=C/c2cccnc2)cc1S(N)(=O)=O,50.4%
16,Cc1ccc([C@H]2C(C(=O)c3ccc(Cl)cc3)C3(N[C@@H]2c2ccccc2)C(=O)Nc2ccccc23)cc1 (some centres undefined),33.4%
17,CN(C)CCCNC(=O)c1cc(NC(=O)c2cc(NC(=O)c3ccc(C#Cc4ccccc4)cc3)cn2C)cn1C,-86.9% (active)
18,COc1ccc(C(=O)/C=C/c2cccc3ccccc23)cc1S(N)(=O)=O,-29.8% (active)
19,COc1ccc(NC(=O)c2sc3nc(C(C)C)ccc3c2N)cc1,97.5%
20,COc1ccc([C@H](C)Nc2nc(Cl)nc3ccccc23)cc1,84.8%
21,COc1cc2oc(-c3cccc(NC(=O)[C@H](Cc4ccccc4)NC(=O)OC(C)(C)C)c3)cc(=O)c2c(OC)c1OC,43.8%
22,Cc1ccc(C(=O)CSc2nc3ccc(F)cc3c(=O)n2-c2ccc(Cl)cc2)cc1,10.7%
23,CC(C)Sc1nc(NCCc2c[nH]c3ccccc23)c(C#N)c(-c2ccc(F)cc2)n1,14.4%
24,OCNc1ccc(-n2cnc3cc(-c4ccc(O)cc4)ccc32)cc1C(F)(F)F,22.7%
25,Cc1cc2nc3c4ccccc4n(CCNCCN(C)C)c3nc2cc1C,20.4%
26,COc1ccc2c(c1)C(=N/N=C(\C)c1ccc(OC)c(S(N)(=O)=O)c1)C(=O)N2,97.9%

# Test system: COLO 205 colon
# Assay: as above
# Conditions: 10 µM unless noted
row,SMILES,growth
1,O=C(COc1ccc(NC(=O)Nc2ccc(Cl)c(Cl)c2)cc1)N=Nc1c(O)[nH]c2ccccc12,-41.7% (active)
2,COc1ccc(-c2nnc3ccc(N/N=C/c4ccc(O)cc4)nn23)cc1,56.5%
3,CCCSc1nc(NCCc2c[nH]c3ccccc23)c(C#N)c(-c2ccccc2)n1,62.8%
4,CSc1ccc(C(=O)Nc2ccc3nnn(/C(C#N)=C/c4ccccn4)c3c2)cc1,-66.2% (active)
5,CC(=O)OC[C@@]1(C)C2CC[C@]3(C)C(CC=C4C5CC(C)(C)CC[C@]5(C(=O)Nc5cccc(C)c5)CC[C@]43C)[C@@]2(C)C[C@@H](OC(C)=O)[C@@H]1OC(C)=O (some centres undefined),45.7%
6,CN(C)c1ccnc(CNCCSC2(c3ccccc3)c3ccccc3C=Cc3ccccc32)c1,-84.7% (active)
7,Cn1cc(-c2nnc(N)nc2-c2c[nH]c3ccc(F)cc23)c2cccnc21,26.9%
8,Clc1cccc(-c2ccc(OCCCN3CCN(c4ccncc4)CC3)cc2)c1,-86.1% (active)
9,Cc1ccccc1[C@H]1C(C(=O)c2ccc(Cl)cc2)C2(N[C@@H]1c1ccccc1)C(=O)Nc1ccc(Br)cc12 (some centres undefined),-34.5% (active)
10,CN(C)c1ccnc(CNCCSC2(c3ccc(C(F)(F)F)cc3)c3ccccc3C=Cc3ccccc32)c1,-82.3% (active)
11,O=C(c1ccc(OCCN2CCOCC2)cc1)C1[C@H](c2ccc(Cl)cc2)[C@@H](c2ccccc2)NC12C(=O)Nc1ccc(Cl)cc12 (some centres undefined),-20.1% (active)
12,COc1cc(CNC(=O)/C=C/c2ccc3c(c2)OCO3)ccc1OCc1cn(-c2ccc([N+](=O)[O-])cc2)nn1,118%
13,CC(=O)Nc1ccc(-c2nc3cc(-c4ccc(O)cc4)ccc3n2C)cc1,71.3%
14,Clc1cccc(Cl)c1/C=C/c1cc(/C=C/c2ccc(Br)cc2)c2ccccc2n1,117%
15,COc1cc(OC)cc(-c2cc3ccc(N(C)C)cc3c(=O)[nH]2)c1,-44.8% (active)
16,CNC(=O)c1cc(Oc2ccc3nc(NC(=O)Nc4cccc(OC(F)(F)F)c4)sc3c2)ccn1,68.2%
17,N#Cc1c(-c2ccc(Br)cc2)nc2n[nH]c(-c3ccc(Br)cc3)c2c1-c1ccc(F)cc1,92.1%
18,CCN1CCN(Cc2ccc(C(=O)Nc3cccc(C#Cc4cccc5[nH]nc(N)c45)c3)cc2C(F)(F)F)CC1,-86.6% (active)
19,O=c1[nH]n(C(=S)N/N=C/c2ccccc2Cl)c(=O)c2ccccc12,-60.9% (active)

row,SMILES,growth
1,CC1(C)CC[C@]2(C(=O)Nc3ccccc3)CC[C@]3(C)C(=CCC4[C@@]5(C)C[C@@H](O)[C@H](O)[C@@](C)(CO)C5CC[C@]43C)C2C1 (some centres undefined),31.6%
2,Nc1nnc(-c2c[nH]c3ncc(Br)cc23)c(-c2c[nH]c3ccc(F)cc23)n1,16.2%
3,COc1ccc(C(=O)/C=C/c2ccccc2Br)cc1S(N)(=O)=O,-72.8% (active)
4,CSc1ccccc1NC(=O)c1ccc2nn(/C(C#N)=C/c3ccccn3)nc2c1,-84% (active)
5,O=C(N=Nc1c(O)[nH]c2ccc(Cl)cc12)c1ccc2nc(-c3ccccc3)[nH]c2c1,62%
6,CC(=O)Oc1ccccc1C(=O)[Se]C(=NC1CCCCC1)NC1CCCCC1,-70.6% (active)
7,CSc1ccc(NC(=O)c2ccc3nnn(/C(C#N)=C/c4ccccn4)c3c2)cc1,-88.4% (active)
8,COc1ccc(C(=O)/C=C/c2cccnc2)cc1S(N)(=O)=O,23.9%
9,Cc1ccc([C@H]2C(C(=O)c3ccc(Cl)cc3)C3(N[C@@H]2c2ccccc2)C(=O)Nc2ccccc23)cc1 (some centres undefined),19.2%
10,CN(C)CCCNC(=O)c1cc(NC(=O)c2cc(NC(=O)c3ccc(C#Cc4ccccc4)cc3)cn2C)cn1C,-74.9% (active)
11,COc1ccc(C(=O)/C=C/c2cccc3ccccc23)cc1S(N)(=O)=O,-78.6% (active)
12,COc1ccc(NC(=O)c2sc3nc(C(C)C)ccc3c2N)cc1,113%
13,COc1ccc([C@H](C)Nc2nc(Cl)nc3ccccc23)cc1,90.3%
14,COc1cc2oc(-c3cccc(NC(=O)[C@H](Cc4ccccc4)NC(=O)OC(C)(C)C)c3)cc(=O)c2c(OC)c1OC,33.8%
15,Cc1ccc(C(=O)CSc2nc3ccc(F)cc3c(=O)n2-c2ccc(Cl)cc2)cc1,69.9%
16,CC(C)Sc1nc(NCCc2c[nH]c3ccccc23)c(C#N)c(-c2ccc(F)cc2)n1,28.9%
17,OCNc1ccc(-n2cnc3cc(-c4ccc(O)cc4)ccc32)cc1C(F)(F)F,43.5%
18,Cc1cc2nc3c4ccccc4n(CCNCCN(C)C)c3nc2cc1C,-71.5% (active)
19,COc1ccc2c(c1)C(=N/N=C(\C)c1ccc(OC)c(S(N)(=O)=O)c1)C(=O)N2,98.7%
